Test [1] is described as follows: qHTS assay to identify small molecule antagonists of the androgen receptor (AR) signaling pathway using the MDA cell line in the presence of 0.5 nM R1881 - cell viability counter screen (AID 1259242). Note: nearly all actives have a fitted effect of over 45% in size. Note: potency is the fitted concentration of half-maximal effect. In short, it runs like this: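 Viability of MDA-kb2 cells was multiplexed with the luciferase AR readout; after 16 hr with compounds and R1881 at 0.5 nM final, CellTiter-Fluor fluorescence was recorded.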
(In general: In qHTS, concentration-response curves come from the screen itself.)

The target in test [2] is Estrogen receptor (Homo sapiens) (UniProt P03372). Briefly: qHTS assay to identify small molecule antagonists of the estrogen receptor alpha (ER-alpha) signaling pathway using the BG1 cell line in the presence of 0.1 nM 17-beta-estradiol (AID 1259244). Note: nearly all actives have a fitted effect of over 50% in size. Note: potency is the fitted concentration of half-maximal effect. In short, it runs like this: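 Estradiol at 0.1 nM (final) stimulates the endogenous ER-alpha of VM7Luc4E2 cells carrying an ERE-driven luciferase; compounds are co-incubated 22 h at 37C and luciferase output quantified by luminescence.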
Chain of Estrogen receptor (Homo sapiens) (P03372 whole entry, looked up): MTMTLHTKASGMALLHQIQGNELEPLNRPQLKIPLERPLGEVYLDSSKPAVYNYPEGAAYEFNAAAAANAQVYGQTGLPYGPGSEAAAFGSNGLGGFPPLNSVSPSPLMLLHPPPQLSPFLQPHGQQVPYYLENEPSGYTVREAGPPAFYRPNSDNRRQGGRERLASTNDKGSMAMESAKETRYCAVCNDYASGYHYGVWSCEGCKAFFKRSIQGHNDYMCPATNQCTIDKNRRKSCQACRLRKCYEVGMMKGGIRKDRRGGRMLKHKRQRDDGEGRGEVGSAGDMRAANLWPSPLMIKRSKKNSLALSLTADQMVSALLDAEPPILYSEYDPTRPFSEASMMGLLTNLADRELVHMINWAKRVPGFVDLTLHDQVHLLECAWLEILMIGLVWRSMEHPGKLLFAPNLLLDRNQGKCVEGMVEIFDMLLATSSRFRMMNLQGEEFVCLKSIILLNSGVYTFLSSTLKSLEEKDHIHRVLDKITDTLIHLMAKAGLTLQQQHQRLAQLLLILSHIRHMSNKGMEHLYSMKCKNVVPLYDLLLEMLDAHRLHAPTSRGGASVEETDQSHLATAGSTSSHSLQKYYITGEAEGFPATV

Test [3] is described as follows: qHTS assay to identify small molecule phospholipidosis (PLD) inducers (AID 1259344; active = well fitted curve in the direction sought with a large enough effect; an effect the other way counts as inactive or inconclusive). Put shortly: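 Quantitative HTS in HepG2: compound plus LipidTOX Red dye for 24 h, paraformaldehyde fixation with Hoechst 33342, widefield high-content imaging; amiodarone as positive and DMSO as negative control.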
Test [4] is described as follows: qHTS assay to identify small molecule HDAC inhibitors (AID 1259364). Note: potency is the fitted concentration of half-maximal effect.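 Note: wild-type HCT-116 cells with endogenous class I/II HDAC activity; nearly all actives have a fitted effect of over 45% in size.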 Put shortly: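 Read-out: luminescence of HDAC-Glo I/II reagent, 30 min RT, reflecting class I/II deacetylase activity in whole HCT-116 cells pre-exposed 2 h to DMSO-dissolved compounds.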
Test [5] can be described thus: qHTS assay to identify small molecule HDAC inhibitors - cell viability counter screen (AID 1259365). Note: series mostly up to about 92 µM; nearly all actives have a fitted effect of over 50% in size. Put shortly:
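HCT-116 (wild type), 1,500 cells/well, overnight 37C/5% CO2; compound in DMSO 2hr; CellTiter-Glo 30min RT; luminescence read.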

Test [6] in a line: qHTS assay to identify small molecule agonists of the sonic hedgehog signaling (Shh) pathway - cell viability counter screen (AID 1259366). Note: nearly all actives have a fitted effect of over 50% in size. Note: potency is the fitted concentration of half-maximal effect. In short, it runs like this: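 CellTiter-Fluor fluorescence read-out, 1 hr at 37C, added after 23hr compound exposure. Cells: 3T3 Gli1-Luc, an NIH/3T3 clone with stably integrated Gli1-Luc reporter, plated 4hr before compound.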
The nature of test [7]: qHTS assay to identify small molecule antagonists of the sonic hedgehog signaling (Shh) pathway - cell viability counter screen (AID 1259367). Note: nearly all actives have a fitted effect of over 55% in size. Note: potency is the fitted concentration of half-maximal effect. Put shortly: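 Seed 3T3 Gli1-Luc cells at 2,000 per well; incubate 4 hr; add compound in DMSO, then conditioned medium; incubate at 37C with 5% CO2; add CellTiter-Fluor after 23 hr; read fluorescence 1 hr later.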
Test [8] in a line: qHTS assay to identify small molecule agonists of the sonic hedgehog signaling (Shh) pathway (AID 1259368; calls by dose curve;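 note: NIH/3T3-derived 3T3Gli1-Luc cells carrying a stable Gli1-driven firefly luciferase reporter; series mostly up to about 92 µM; nearly all actives have a fitted effect of over 15% in size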). In short, it runs like this: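 A Gli1 transcriptional response element controlled firefly luciferase in 3T3Gli1-Luc cells. Compounds and a positive control were added 4 hr after plating, and cells were incubated a further 24 hr at 37 C before luminescence detection.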
Test [9] can be described thus: qHTS assay to identify small molecule antagonists of the sonic hedgehog signaling (Shh) pathway (AID 1259369; calls by dose curve; note: nearly all actives have a fitted effect of over 45% in size; note: potency is the fitted concentration of half-maximal effect). In short, it runs like this:
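For antagonist detection, the reporter line received test compounds together with conditioned medium, incubated 24hr at 37 C, 5% CO2, then luminescence was recorded following 30min room-temperature luciferase reagent incubation.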

In test [10] the target is Androgen receptor (Homo sapiens) (UniProt P10275). Put plainly: qHTS assay to identify small molecule antagonists of the androgen receptor (AR) signaling pathway using the MDA cell line in the presence of 0.5 nM R1881 (AID 1259243). Note: nearly all actives have a fitted effect of over 50% in size. Note: potency is the fitted concentration of half-maximal effect. Put shortly:
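Reporter cells cultured without CO2 receive test chemicals, then 0.5 nM R1881 final; after 16 hr at 37C, ONE-Glo is added and light output recorded.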

The structures appear in SMILES notation. A number with no mark means an inactive call. Results filed as inconclusive are left out. The source made the active and inactive calls. Unless noted, calls come from the whole dose curve; as a rule, active = well fitted curve in the direction sought with a large enough effect in the repeat runs; inconclusive = weak or mixed curves; inactive = no such curve, though single readings can be large; an effect the other way counts as inactive or inconclusive.
% is set by controls: 0 for no effect and ±100 for the full control effect.

Chain of Androgen receptor (Homo sapiens) (P10275 whole entry, looked up): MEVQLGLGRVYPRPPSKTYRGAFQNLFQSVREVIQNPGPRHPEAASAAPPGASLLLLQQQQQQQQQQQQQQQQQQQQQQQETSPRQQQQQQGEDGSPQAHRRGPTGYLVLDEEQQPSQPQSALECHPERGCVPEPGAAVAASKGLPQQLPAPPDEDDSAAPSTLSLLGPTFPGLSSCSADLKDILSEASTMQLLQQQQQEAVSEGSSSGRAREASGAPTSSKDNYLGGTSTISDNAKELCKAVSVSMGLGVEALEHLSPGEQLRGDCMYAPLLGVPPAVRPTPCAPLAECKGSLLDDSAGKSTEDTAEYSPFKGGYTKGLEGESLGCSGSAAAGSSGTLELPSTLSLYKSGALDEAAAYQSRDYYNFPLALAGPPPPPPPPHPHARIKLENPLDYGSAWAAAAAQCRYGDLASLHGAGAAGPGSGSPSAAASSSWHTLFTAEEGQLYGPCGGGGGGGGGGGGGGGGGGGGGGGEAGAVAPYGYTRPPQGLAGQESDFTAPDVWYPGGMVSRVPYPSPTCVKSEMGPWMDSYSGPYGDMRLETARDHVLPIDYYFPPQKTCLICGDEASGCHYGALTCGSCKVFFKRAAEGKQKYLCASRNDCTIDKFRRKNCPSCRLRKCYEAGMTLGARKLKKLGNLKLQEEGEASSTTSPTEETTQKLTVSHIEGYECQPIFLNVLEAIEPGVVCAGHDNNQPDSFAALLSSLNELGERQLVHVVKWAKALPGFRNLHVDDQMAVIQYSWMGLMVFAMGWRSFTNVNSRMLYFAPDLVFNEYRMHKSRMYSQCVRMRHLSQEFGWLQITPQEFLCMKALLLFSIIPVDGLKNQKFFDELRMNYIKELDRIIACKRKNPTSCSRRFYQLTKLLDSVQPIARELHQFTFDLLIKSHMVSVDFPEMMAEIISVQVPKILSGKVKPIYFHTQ

On to `Cn1sc(Cl)cc1=O`, for which the Potency result in test [1], in test [2], in [4], in test [5], in test [6] and in test [7] was “inactive” in each case. Moreover, the Potency result in test [8] and in [9] was “inactive” in each case. Also, the call in test [3] was inactive.
`O=C1C(Cl)C(CCl)CN1c1cccc(C(F)(F)F)c1` (stereo not drawn): the Potency entry in test [1], in test [4], in test [5], in [6], in [7] and in test [8] was “inactive” each time. For the same compound, in [10], the Potency was 3.86 µM (active).
With `ClC=C(Cl)Cl`, the Potency result in test [1], in test [2], in test [4], in [6], in [7] and in test [8] was “inactive” in each case. Further, in test [9], the Potency entry is “inactive”. Also, the compound was called inactive in [3].
Regarding `COCC(C)N(C(=O)CCl)c1c(C)csc1C` (stereo not drawn), the Potency result in test [1], in test [2], in test [4], in test [5], in test [6] and in [8] was “inactive” throughout. Moreover, the outcome in test [3] was inactive. Besides, the Potency in test [9] is 30.6 µM (active).
On to `Clc1cccc(SC2CCNCC2)n1`, for which the Potency entry in test [1], in test [2], in test [4], in test [5], in test [6] and in test [8] was “inactive” each time. Moreover, the call in test [3] was inactive. Besides, the Potency in test [9] was 26.6 µM (active).
In the case of `CCCCCC[N+](=O)[O-]`, the Potency result in [1], in test [10], in [4], in [5], in test [6] and in [7] was “inactive” in each case. Further, the Potency result in test [8] and in [9] was “inactive” each time.
For the compound `CN1C(=O)C(O)N=C(c2ccccc2)c2cc(Cl)ccc21` (stereo not drawn), the Potency result in test [1], in test [4], in [6], in [7] and in [8] was “inactive” each time. In addition, in [2], the Potency was 56.4 µM (active). For the same compound, the result in [3] was inactive.
Turning to `Clc1ccc(C(OCCN2CCCCC2)c2ccccc2)cc1` (stereo not drawn), the Potency entry in test [1], in test [2], in test [4], in [5], in test [6] and in test [7] was “inactive” throughout. Further, the Potency result in [8] is “inactive”. For the same compound, in test [3], the outcome was inactive.
For the compound `COP(=O)(OC)O/C(=C/Cl)c1cc(Cl)c(Cl)cc1Cl`, the Potency result in test [1], in test [4], in test [5], in test [6], in test [7] and in [8] was “inactive” in each case. The values for the Potency in test [10], in [2] and in [9] were 45.7 µM (active), 57.5 µM (active) and 57.5 µM (active), respectively.
Take `CC[C@H]1C[C@H]2[C@@H]3CCC4=CC(=O)CC[C@@H]4[C@H]3CC[C@]2(C)[C@H]1O`: the Potency entry in [1], in test [2], in test [4], in test [6], in test [7] and in test [8] was “inactive” each time. Further, the Potency result in [9] is “inactive”. Moreover, in test [3], the PLD induction was 1.62% [at 7.66 µM].
Consider `CNC(C)Cc1ccccc1OC` (stereo not drawn), for which the Potency result in test [1], in test [2], in test [4], in [5], in [6] and in test [7] was “inactive” in each case. Besides, the Potency entry in [8] and in test [9] was “inactive” throughout. Further, the call in test [3] was inactive.
For the compound `COc1cc(CC(C)N)cc2c1OCO2` (stereo not drawn), the Potency entry in test [1], in test [2], in [4], in test [6], in test [7] and in test [8] was “inactive” each time. The Potency result in test [9] is “inactive”. The compound was called inactive in test [3].
With `O=[N+]([O-])c1ccc(F)c([N+](=O)[O-])c1`, the Potency in [1] is 30.9 µM (active); in test [2], 27.6 µM (active); in test [4], 12.3 µM (active); in test [6] it was 24.6 µM (active). In addition, the compound was classed as inactive in test [3]. Moreover, the Potency result in test [5] and in test [8] was “inactive” each time.
In the case of `O=C1NCN(c2ccccc2)C12CCN(CCCOc1ccc(F)cc1)CC2`, the Potency entry in test [1], in [4], in test [5] and in test [7] was “inactive” each time. Further, the Potency in test [2] is 7.5 µM (active). For the same compound, in [3], the compound was classed as inactive.
As for `NC(=O)C(Cl)(Cl)Cl`, the Potency entry in [1], in test [2], in test [4], in test [5] and in test [6] was “inactive” in each case.
For `COc1nn(CSP(=S)(OC)OC)c(=O)s1`, the Potency entry in test [1], in test [2], in test [4], in test [5], in [6] and in [7] was “inactive” each time. For the same compound, the Potency result in test [8] is “inactive”. Also, in test [3], the compound was called inactive.
`C=CCC1([C@H](C)CCC)C(=O)NC(=O)NC1=O`: the Potency entry in test [1], in test [2], in test [4], in test [5], in [6] and in test [7] was “inactive” throughout. Further, the Potency result in test [8] and in test [9] was “inactive” in each case. Also, in test [3], the outcome was inactive.
Take `O=[N+]([O-])C(Br)(CO)CO`: the Potency result in test [1], in test [2], in test [4] and in [8] was “inactive” in each case. The call in [3] was inactive. The Potency was 48.6 µM (active) in [6], 61.1 µM (active) in test [7] and 34.4 µM (active) in [9].
As for `OCCCBr`, the Potency result in test [1], in [2], in [4], in test [5], in test [6] and in [7] was “inactive” throughout. Besides, the call in test [3] was inactive.
Turning to `c1cc2ccc3cccc4ccc(c1)c2c34`, the Potency entry in test [1], in test [2], in test [4], in test [5], in test [6] and in [7] was “inactive” throughout. The Potency result in test [8] and in [9] was “inactive” each time. The result in test [3] was inactive.
For `COC(=O)C(Cl)C(=O)OC`, the Potency entry in [1], in [2], in test [4], in test [6], in [7] and in test [8] was “inactive” throughout. In addition, in test [9], the Potency entry was “inactive”. For the same compound, the compound was classed as inactive in test [3].
In the case of `CC(=O)NC1CCSC1=O` (stereo not drawn), the Potency entry in test [1], in test [2], in [4], in test [5], in [6] and in test [7] was “inactive” each time. For the same compound, the Potency result in test [8] and in [9] was “inactive” each time. In [3], the result was inactive.
`CCO[C@H]1O[C@@H]2OC3(C)CC[C@H]4[C@H](C)CC[C@@H]([C@H]1C)[C@@]24OO3`: the Potency entry in [1], in test [2], in [4], in test [6], in [7] and in test [8] was “inactive” in each case. The Potency result in test [9] is “inactive”. Also, the Potency in [10] is 10.6 µM (active).
For `O=C(CCl)c1ccc(Cl)cc1Cl`, the Potency result in [1], in [2], in test [4], in test [5], in test [7] and in [8] was “inactive” in each case. The compound was called inactive in test [3]. Also, the Potency in [6] was 33.5 µM (active); in test [9], 5.96 µM (active).
For the compound `CC1Sc2c(C(=O)O)c(=O)c3cc(F)c(N4CCNCC4)cc3n21` (stereo not drawn), the Potency entry in test [1], in test [10], in test [2], in [4], in test [5] and in [6] was “inactive” in each case. Besides, the Potency result in test [7], in test [8] and in test [9] was “inactive” throughout.
In the case of `c1ccc(C2CC2)c(OCC2=NCCN2)c1`, the Potency result in test [1], in test [2], in [4], in test [5], in [6] and in test [7] was “inactive” in each case. Moreover, the Potency result in test [8] and in test [9] was “inactive” each time. The compound was called inactive in test [3].
For the compound `C=CC(=O)NCNC(=O)C=C`, the Potency result in test [1], in [2], in test [7] and in [8] was “inactive” in each case. In addition, the call in test [3] was inactive.

These data come from PubChem BioAssay (Tox21).
